Read-out in test [1]: TIMP metallopeptidase inhibitor 1 (TIMP1), TIMP1 (gene 7076)
The test can be described thus: BSK_hDFCGF_TIMP1: BioMAP Diversity Plus: hDFCGF Assay for TIMP metallopeptidase inhibitor 1 (TIMP1) Biomarker Activity (AID 2283062). Particulars: primary human foreskin fibroblasts; actives raise or lower the signal. Summed up:
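Bidirectional curve fitting against DMSO baseline yielded this endpoint, based on ELISA detection of TIMP-1 in primary human foreskin fibroblasts exposed to compound for 24 h.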

Read-out in test [2]: Monokine induced gamma interferon (MIG), CXCL9 (gene 4283)
In words: BSK_hDFCGF_MIG: BioMAP Diversity Plus: hDFCGF Assay for Monokine induced gamma interferon (MIG) Biomarker Activity (AID 2283063). Particulars: primary human foreskin fibroblasts; actives raise or lower the signal. The gist of the method:
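Endpoint derived by bidirectional fitting relative to DMSO; MIG quantified via ELISA in primary human foreskin fibroblasts harvested 24 h after dosing.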

Read-out in test [3]: Matrix Metallopeptidase 1 (MMP1), MMP1 (gene 4312)
The test can be described thus: BSK_hDFCGF_MMP1: BioMAP Diversity Plus: hDFCGF Assay for Matrix Metallopeptidase 1 (MMP1) Biomarker Activity (AID 2283064). The conditions noted are these: primary human foreskin fibroblasts; actives raise or lower the signal. The gist of the method: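 MMP1 levels quantified by ELISA 24 h after dosing human dermal fibroblast cultures, with parallel SRB total-protein staining for overt cytotoxicity. Data fitted in both directions against DMSO baseline.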

Read-out in test [4]: Vascular cell adhesion molecule 1 (VCAM1), VCAM1 (gene 7412)
In words: BSK_hDFCGF_VCAM1: BioMAP Diversity Plus: hDFCGF Assay for Vascular cell adhesion molecule 1 (VCAM1) Biomarker Activity (AID 2283065).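 On AC50: VCAM-1 protein level quantified by ELISA after 24 h chemical exposure.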 The conditions noted are these: primary human foreskin fibroblasts; actives raise or lower the signal. Summed up: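 Measured after 24 h chemical treatment of primary human skin fibroblasts, VCAM-1 was detected by ELISA and concentration-response analysed in both directions versus DMSO vehicle.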

Read-out in test [5]: Plasminogen activator inhibitor-1 (PAI1), SERPINE1 (gene 5054)
In words: BSK_hDFCGF_PAI1: BioMAP Diversity Plus: hDFCGF Assay for Plasminogen activator inhibitor-1 (PAI1) Biomarker Activity (AID 2283066). Particulars: primary human foreskin fibroblasts; actives raise or lower the signal. Summed up:
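Human skin fibroblast cultures receive chemical for 24 h before PAI-1 is measured by ELISA; signal changes are fitted bidirectionally against DMSO-treated wells.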

Read-out in test [6]: Intercellular Adhesion Molecule 1 (ICAM1), ICAM1 (gene 3383)
In words: BSK_KF3CT_ICAM1: BioMAP Diversity Plus: KF3CT Assay for Intercellular Adhesion Molecule 1 (ICAM1) Biomarker Activity (AID 2283067). Particulars: primary human keratinocytes with fibroblasts; actives raise or lower the signal. Summed up:
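Bidirectional curve fitting against a DMSO baseline was applied to ICAM-1 ELISA signal from primary human skin co-cultures harvested 24 h after treatment, with SRB staining of parallel wells for overt cytotoxicity.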

Read-out in test [7]: Interferon-gamma inducible Protein 10 (IP10), CXCL10 (gene 3627)
In words: BSK_KF3CT_IP10: BioMAP Diversity Plus: KF3CT Assay for Interferon-gamma inducible Protein 10 (IP10) Biomarker Activity (AID 2283068). The conditions noted are these: primary human keratinocytes with fibroblasts; actives raise or lower the signal. The gist of the method:
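Signal is secreted/surface IP-10 by ELISA in a human primary skin co-culture of keratinocytes and foreskin fibroblasts, taken 24 h post-dosing; DMSO served as negative control.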

Test [8] is described as follows: BSK_KF3CT_SRB: Viability Assessment in the BioMAP Diversity Plus: KF3CT Assay (AID 2283069).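 Further: total protein by sulforhodamine B staining as a cytotoxicity measure; read 24 h after compound addition.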 The conditions noted are these: primary human keratinocytes with fibroblasts. The gist of the method: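 Cytotoxicity was gauged by SRB staining (0.1% SRB, 10% TCA fixation, 560 nm) of parallel cultures at 24 h. The cells were primary human skin keratinocytes co-cultured with fibroblasts, and activity was fitted in both directions against DMSO.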

Read-out in test [9]: Interleukin-1 alpha (IL1a), IL1A (gene 3552)
In words: BSK_KF3CT_IL1a: BioMAP Diversity Plus: KF3CT Assay for Interleukin-1 alpha (IL1a) Biomarker Activity (AID 2283070). The conditions noted are these: primary human keratinocytes with fibroblasts; actives raise or lower the signal. Summed up: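 IL-1a was detected by ELISA 24 h after chemical treatment of a co-culture of human skin keratinocytes and foreskin fibroblasts. Gain or loss of signal was fitted against the DMSO baseline.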

Read-out in test [10]: TIMP metallopeptidase inhibitor 2 (TIMP2), TIMP2 (gene 7077)
In words: BSK_KF3CT_TIMP2: BioMAP Diversity Plus: KF3CT Assay for TIMP metallopeptidase inhibitor 2 (TIMP2) Biomarker Activity (AID 2283071). The conditions noted are these: primary human keratinocytes with fibroblasts; actives raise or lower the signal. Summed up:
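Measurements come from ELISA detection of TIMP-2 at 24 hours in a dosed human keratinocyte and foreskin fibroblast co-culture. DMSO serves as negative control and baseline.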

Read-out in test [11]: Transforming growth factor beta 1 (TGFb1), TGFB1 (gene 7040)
In words: BSK_KF3CT_TGFb1: BioMAP Diversity Plus: KF3CT Assay for Transforming growth factor beta 1 (TGFb1) Biomarker Activity (AID 2283072). The conditions noted are these: primary human keratinocytes with fibroblasts; actives raise or lower the signal. Summed up:
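TGF-b1 ELISA on a 24 h dosed co-culture of human keratinocytes and foreskin fibroblasts; cytotoxicity tracked in parallel cultures by SRB staining.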

Read-out in test [12]: C-C motif chemokine 2 (Homo sapiens) (UniProt P13500)
In words: BSK_KF3CT_MCP1: BioMAP Diversity Plus: KF3CT Assay for Monocyte Chemoattractant Protein 1 (MCP1/CCL2) Biomarker Activity (AID 2283073). The conditions noted are these: primary human keratinocytes with fibroblasts; actives raise or lower the signal. The gist of the method:
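Biomarker MCP-1 is measured by ELISA in primary human keratinocytes co-cultured with foreskin fibroblasts, 24 h after chemical treatment; DMSO serves as the negative control and activity baseline.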

Read-out in test [13]: urokinase plasminogen activator (uPA), PLAU (gene 5328)
In words: BSK_KF3CT_uPA: BioMAP Diversity Plus: KF3CT Assay for urokinase plasminogen activator (uPA) Biomarker Activity (AID 2283075). The conditions noted are these: primary human keratinocytes with fibroblasts; actives raise or lower the signal. Summed up:
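ELISA read-out of uPA 24 h after dosing human skin keratinocytes co-cultured with foreskin fibroblasts. Signal change fitted both ways relative to DMSO; sulforhodamine B on parallel cultures marks overt cytotoxicity.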

Read-out in a further test: CD40, CD40 (gene 958)
In words: BSK_LPS_CD40: BioMAP Diversity Plus: LPS Assay for CD40 Biomarker Activity (AID 2283076). The conditions noted are these: primary human HUVEC with PBMC; actives raise or lower the signal. Summed up: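 Using a multiplexed primary human co-culture (umbilical vein endothelium plus PBMC), CD40 was read by ELISA 24 h after dosing, with cytotoxicity tracked by sulforhodamine B staining of parallel cultures and activity fitted bidirectionally versus DMSO.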

Read-out in test [14]: E-selectin (Homo sapiens) (UniProt P16581)
The test can be described thus: BSK_LPS_Eselectin: BioMAP Diversity Plus: LPS Assay for Eselectin Biomarker Activity (AID 2283077). The conditions noted are these: primary human HUVEC with PBMC; actives raise or lower the signal. Summed up:
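Dose chemical onto LPS-driven HUVEC/PBMC co-culture; after 24 h, run ELISA for E-selectin; fit up- and down-going responses relative to DMSO control.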

Read-out in test [15]: Interleukin-8 (IL8), CXCL8 (gene 3576)
In words: BSK_LPS_IL8: BioMAP Diversity Plus: LPS Assay for Interleukin-8 (IL8) Biomarker Activity (AID 2283078). The conditions noted are these: primary human HUVEC with PBMC; actives raise or lower the signal. The gist of the method:
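In this LPS system, chemical-treated human umbilical vein endothelium/PBMC co-cultures were harvested at 24 h for IL-8 ELISA.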

The nature of test [16]: BSK_LPS_SRB: Viability Assessment in the BioMAP Diversity Plus: LPS Assay (AID 2283079).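 Further: total protein by sulforhodamine B absorbance as a cytotoxicity measure; measured one day after compound addition; fitted in both directions against DMSO so loss or gain of signal counts.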 Particulars: primary human HUVEC with PBMC. Summed up:
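Cytotoxicity endpoint in human endothelial–PBMC co-culture: 24 h exposure, then SRB (0.1%) staining, 560 nm read.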

Read-out in test [17]: Interleukin-1 alpha (IL1a), IL1A (gene 3552)
The test can be described thus: BSK_LPS_IL1a: BioMAP Diversity Plus: LPS Assay for Interleukin-1 alpha (IL1a) Biomarker Activity (AID 2283080). Particulars: primary human HUVEC with PBMC; actives raise or lower the signal. The gist of the method:
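Primary human HUVEC and PBMC co-culture stimulated with LPS is dosed and harvested at 24 h. Both increases and decreases in ELISA-measured IL-1a are scored relative to DMSO.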

Read-out in test [18]: Monocyte Chemoattractant Protein-1 (MCP1), CCL2 (gene 6347)
The test can be described thus: BSK_LPS_MCP1: BioMAP Diversity Plus: LPS Assay for Monocyte Chemoattractant Protein-1 (MCP1) Biomarker Activity (AID 2283081).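 On AC50: secreted MCP-1 protein quantified by ELISA in culture supernatant.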 The conditions noted are these: primary human HUVEC with PBMC; actives raise or lower the signal. The gist of the method: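 Values derive from bidirectional fitting against DMSO of ELISA-measured MCP-1 in a human primary endothelial and mononuclear cell co-culture, 24 h after chemical addition under LPS activation.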

Read-out in test [19]: Matrix Metallopeptidase 9 (MMP9), MMP9 (gene 4318)
In words: BSK_KF3CT_MMP9: BioMAP Diversity Plus: KF3CT Assay for Matrix Metallopeptidase 9 (MMP9) Biomarker Activity (AID 2283074). The conditions noted are these: primary human keratinocytes with fibroblasts; actives raise or lower the signal. Summed up: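 MMP-9 quantified by ELISA after 24 h chemical treatment of primary human skin keratinocyte/fibroblast co-cultures; gain or loss fitted against DMSO, with parallel SRB staining (0.1% SRB, 560 nm) for overt cytotoxicity.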

Calls of active or inactive are those of the source. How the source made its calls: active means hit-call score of the fitted dose curve at least 0.9, where 1 is the maximum; inactive means score below 0.9.

Sequence of E-selectin (Homo sapiens) (P16581 whole entry, looked up): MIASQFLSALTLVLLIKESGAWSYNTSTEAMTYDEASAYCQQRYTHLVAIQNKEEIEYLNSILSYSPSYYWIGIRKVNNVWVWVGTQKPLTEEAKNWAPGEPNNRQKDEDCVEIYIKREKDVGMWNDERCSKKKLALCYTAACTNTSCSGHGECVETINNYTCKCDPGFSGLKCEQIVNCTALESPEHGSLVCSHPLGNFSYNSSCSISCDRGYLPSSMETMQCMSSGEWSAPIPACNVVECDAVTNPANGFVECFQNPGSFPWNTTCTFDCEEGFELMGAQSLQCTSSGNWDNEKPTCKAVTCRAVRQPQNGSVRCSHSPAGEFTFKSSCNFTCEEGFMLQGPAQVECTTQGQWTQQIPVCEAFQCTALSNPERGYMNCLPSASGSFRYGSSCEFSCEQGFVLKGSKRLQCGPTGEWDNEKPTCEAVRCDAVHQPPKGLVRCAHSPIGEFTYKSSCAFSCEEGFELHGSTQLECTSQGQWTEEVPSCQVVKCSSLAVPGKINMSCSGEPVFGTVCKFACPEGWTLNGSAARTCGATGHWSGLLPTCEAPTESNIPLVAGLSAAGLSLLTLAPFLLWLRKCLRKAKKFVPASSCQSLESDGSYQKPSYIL

Turning to `CC[C@H](C)C(=O)O[C@H]1C[C@@H](C)C=C2C=C[C@H](C)[C@H](CC[C@@H]3C[C@@H](O)CC(=O)O3)[C@H]21`, the AC50 in test [1] was 29.9 µM (active); in test [2], 36.3 µM (active); in test [3] it was 36.6 µM (active); in test [4], 29.8 µM (active); in [5], 31.9 µM (active); in [6] it was 33.6 µM (active). Besides, the AC50 in [7] is 34.6 µM (active); in test [8] it was 31.7 µM (active); in test [9], 33.5 µM (active); in test [10], 33.8 µM (active); in test [11] it was 33.3 µM (active); in test [12], 32.5 µM (active). Also, the AC50 is 32.5 µM (active) in test [13]; 13.8 µM (active) in the test with CD40, CD40 (gene 958); 0.398 µM (active) in [14]; 3.95 µM (active) in [16]; 3.95 µM (active) in test [17]. Also, the outcome in [15] and in test [18] was inactive.

In the case of `CC(C)(O)c1coc(S(=O)(=O)NC(=O)Nc2c3c(cc4c2CCC4)CCC3)c1`, the outcome in test [1], in [2], in test [3], in test [4], in test [5] and in test [6] was inactive. In addition, the result in test [7], in test [8], in test [9], in test [10], in [11] and in test [12] was inactive. For the same molecule, the outcome in test [19] was “inactive”; with CD40, CD40 (gene 958), “inactive”; in [14], “inactive”; in test [16], “inactive”; in test [17], “inactive”; in test [18], “inactive”. For the same molecule, the AC50 in [15] was 0.148 µM (active).

On to `Fc1ccccc1[C@@H](F)COC1CCC(Nc2ncnc3[nH]ncc23)CC1` (stereo not given in full), for which the outcome in [1], in test [2], in test [3], in test [4], in [5] and in [6] was inactive. Also, the result in [7], in test [8], in test [9], in test [10], in test [11] and in test [12] was inactive. The outcome in test [19] and in test [17] was inactive. Also, the AC50 is 15.4 µM (active) in the test with CD40, CD40 (gene 958); 29 µM (active) in [14]; 28.9 µM (active) in test [15]; 29.2 µM (active) in test [16]; 30.3 µM (active) in test [18].

Take `Cc1ccc(S(=O)(=O)O)cc1C`: the outcome in test [1], in test [2], in test [3], in test [4], in test [5] and in test [6] was inactive. Further, the outcome in [7], in test [8], in [9], in [10], in test [11] and in [12] was inactive. Moreover, the outcome is “inactive” in test [19]; “inactive” with CD40, CD40 (gene 958); “inactive” in test [14]; “inactive” in test [15]; “inactive” in test [16]; “inactive” in [17]. Besides, the result in [18] was inactive.

Consider `CNCc1ccc(NC(=O)c2c[nH]c3c2C(=O)CCC3)cc1`, for which the result in test [1], in test [2], in test [3], in test [4], in test [5] and in [6] was inactive. Besides, the outcome in test [7], in test [8], in [9], in test [10], in test [11] and in test [12] was inactive. Besides, the outcome in test [19] is “inactive”; with CD40, CD40 (gene 958), “inactive”; in test [14] it was “inactive”; in test [15] it was “inactive”; in test [16], “inactive”; in test [17], “inactive”. Moreover, the result in test [18] was inactive.

What is called AC50 is the concentration at which the activity in the assay is half-maximal.

The values are drawn from PubChem BioAssay (EPA / NIEHS).
